# NOMO-1 viab – NOMO-1 AML cell viability reduction, primary screen, STK33 inhibitor project, CellTiter-Glo luminescence | 37,000 compounds, 7.5% hits | inhibition, % (test concentration not listed) | AID 2330, 2010 | NOMO-1 AML viability, 72 h; in the data active = inhibition above about 80%; inconclusive = no clear call, values can overlap the other calls
# Shh pathway inh – Hedgehog pathway signaling inhibitors, primary screen, luminescence, Shh-LIGHT2 cells, Gli-luciferase; AID 2313, 2010; inhibition, % (test concentration not listed); Shh-LIGHT2 Gli-luciferase reporter, 30 h; 22,000 compounds, 2.1% hits;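 active = mean inhibition across valid replicates above about 65%, limit read from the data; inconclusive = mean under the limit, yet half or more replicates past it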;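 note: pathway switched on by Shh-conditioned medium diluted 1 in 25 in low serum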
# MITF inh – inhibitors of MITF, primary screen, MITF inhibitor project, cell-based, luminescence | TRPM1 promoter luciferase, 24 h | inhibition, % (test concentration not listed) | 37,000 compounds, 0.28% hits | AID 2240, 2010; in the data active = inhibition above about 85%; inconclusive = no clear call, values can overlap the other calls; inactive = below about 68%;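 note: human melanocyte line stably carrying TRPM1 promoter luciferase reporter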
# Numbers without * were called inactive; u = inconclusive; x = no result given. Sampled rows, rich in hits. Any-hit rate of the full collection: about 8.1%.
SMILES,NOMO-1 viab,Shh pathway inh,MITF inh
COC(=O)Cn1c(=O)n(Cc2ccco2)c(=O)c2c3c(sc21)CCCC3,6.3,x,-13.9
C[C@H](CO)N1C[C@H](C)[C@@H](CN(C)Cc2ccc(Cl)c(Cl)c2)Oc2ccc(NC(=O)Cc3cn(C)c4ccccc34)cc2C1=O,61.4,x,22.1
C[C@@H]1CN([C@@H](C)CO)C(=O)c2cccc(NC(=O)NC3CCCCC3)c2O[C@H]1CN(C)Cc1ccc(C(F)(F)F)cc1,92.6*,-33.7,21.0
C[C@H]1CN([C@@H](C)CO)C(=O)Cc2cc(NS(=O)(=O)c3ccc(Cl)cc3)ccc2O[C@H]1CN(C)Cc1ccc(Oc2ccccc2)cc1,77.7,3.4,-4.0
CC(C)CC1NC(=O)C(C)NC1=O (centres undefined),-13.6,-14.1,8.4
COC(=O)c1ccc(C(=O)OC)c(NC(=O)CN2C(=O)c3cccc4cccc2c34)c1,-15.4,x,11.1
C[C@@H]1CN([C@@H](C)CO)C(=O)Cc2cc(NC(=O)NC3CCCCC3)ccc2O[C@@H]1CN(C)Cc1ccccc1,4.0,-6.4,2.9
C[C@@H]1CC[C@]2(C(=O)O)CC[C@]3(C)C(=CCC4[C@@]5(C)CC[C@@H](O)[C@](C)(C(=O)O)C5CC[C@]43C)C2[C@H]1C (some centres undefined),8.2,-7.7,-1.3
CCn1c2c(c3cc(OCc4ccccc4)ccc31)CCCC2=O,38.3,76.8*,-25.0
CCc1cccc(C)c1NC(=O)CNS(=O)(=O)c1ccc(Cl)cc1,-8.2,x,-2.3
C[C@H]1CN([C@@H](C)CO)C(=O)c2cc(NC(=O)CCC(F)(F)F)ccc2O[C@H]1CN(C)Cc1ccc(C(=O)Nc2ccccc2N)cc1,105.7*,x,5.1
CN(C)c1ccc(/C=C2/C(=O)Nc3ccccc32)cc1,40.1,-21.2,-39.6
O=C(CC(O)(CC(=O)OCc1ccc(O[C@@H]2O[C@H](CO)[C@@H](O)[C@H](O)[C@H]2O)cc1)C(=O)OCc1ccc(O[C@@H]2O[C@H](CO)[C@@H](O)[C@H](O)[C@H]2O)cc1)OCc1ccc(O[C@@H]2O[C@H](CO)[C@@H](O)[C@H](O)[C@H]2O)cc1,9.7,-29.4,-22.1
O=C(CSc1ncc(-c2ccccc2)nn1)Nc1ccc(I)cc1,43.0,x,21.9
O=C(O)Cn1c(=O)n(CC(=O)O)c2ccccc21,30.1,x,-8.3
C[C@@H]1CN([C@@H](C)CO)C(=O)c2cc(NS(=O)(=O)c3ccc(F)cc3)ccc2O[C@H]1CN(C)Cc1ccc(Oc2ccccc2)cc1,97.8*,x,26.6
CN1CCc2cc3c(cc2C2OC(O)c4c(ccc5c4OCO5)C21)OCO3 (centres undefined),13.6,-12.5,6.3
COc1ccc(OC)c(C(=O)CSc2nnc(-c3ccncc3)n2-c2ccc(C)cc2)c1,20.3,x,0.5
C[C@@H]1CCCCO[C@H](CN(C)C(=O)Nc2ccc3c(c2)OCO3)[C@@H](C)CN([C@H](C)CO)C(=O)c2cc(NC(=O)c3ccncc3)ccc2O1,19.4,-12.9,-0.5
O=C(CSc1nc(-c2ccccc2)cc(=O)[nH]1)Nc1ccc(Cl)cc1,4.9,x,-5.1
C[C@@H]1CN([C@H](C)CO)C(=O)Cc2cc(NS(=O)(=O)c3cccs3)ccc2O[C@H]1CN(C)S(=O)(=O)c1ccc(F)cc1,27.4,-17.5,-10.5
COC(=O)c1cn(CC(=O)Nc2ccccc2C(F)(F)F)c2ccccc12,14.9,x,-3.6
Cc1cc(C)nc(SCC(=O)N2c3ccccc3Sc3ccccc32)n1,-1.1,x,23.3
O=c1cc(-c2ccccc2)nc2cc(-c3ccccc3)[nH]n12,106.9*,-240.9,-25.9
Cc1cccc(NC(c2ccccc2C)c2ccc3ccc(C)nc3c2O)n1 (centres undefined),120.6*,x,60.4
SMILES,NOMO-1 viab,Shh pathway inh,MITF inh
O=C1C(=O)N(Cc2ccc(Cl)c(Cl)c2)c2ccccc21,96.7*,53.8,0.6
CC(=O)Nc1ccc(S(=O)(=O)NC2(C(F)(F)F)C(=O)N(c3ccc(C(C)C)cc3)C(C)=C2C(C)=O)cc1 (centres undefined),3.6,x,-11.2
CCOC(=O)c1c(CNc2cccc(C(N)=O)c2)n(C)c2cc(Br)c(OC(C)=O)cc12,56.4,11.8,-12.4
C[C@@H]1CN([C@@H](C)CO)C(=O)c2cc(NC(=O)Cc3cn(C)c4ccccc34)ccc2O[C@@H]1CN(C)Cc1ccccc1,63.2,u,16.7
Cc1cc(Br)cc2c1N(C)C(=O)/C2=C1\SC(=Nc2ccc(F)cc2)NC1=O,9.7,4.8,22.6
C[C@@H]1CCCCO[C@@H](CN(C)S(=O)(=O)c2ccc(F)cc2)[C@@H](C)CN([C@H](C)CO)C(=O)c2cc(NC(=O)CCC(F)(F)F)ccc2O1,-2.4,5.5,4.0
C[C@@H]1CN([C@@H](C)CO)C(=O)c2cccc(NC(=O)c3cnccn3)c2O[C@H]1CN(C)S(=O)(=O)c1ccc(Cl)cc1,2.5,7.9,-2.6
C[C@H]1CN([C@@H](C)CO)C(=O)c2cccc(NS(=O)(=O)c3ccc(F)cc3)c2O[C@H]1CN(C)Cc1ccc(C(=O)Nc2ccccc2N)cc1,113.8*,x,33.2
N=C1S/C(=C/c2ccco2)C(=O)N1c1nccs1,36.9,53.4,-17.8
CC(=O)Nc1ccc(C(=O)CSc2nnc(-c3cccc(Br)c3)o2)cc1,11.1,x,4.7
C=C1C(=O)O[C@H]2C[C@H](C)[C@@H]3CC(=O)C(C)=C3C[C@H]12,116.8*,11.0,13.3

# Bioassay records: PubChem, Broad Institute
